Pf Dd2 inh – blocks in vitro growth of P. falciparum Dd2. P. falciparum Dd2 growth, SYBR Green, 72 h. Potency, µM (series often up to 28.9 µM), inactives show at the highest dose activity, negative = inhibition, actives largely listed as inhibitors. 4.3% of 120,000 active. AID 1347417; active = well fitted inhibition curve with a large enough effect;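 also: plate controls were DMSO vehicle for no effect and reference drug for full effect; nearly all actives have a fitted effect of over 65% in size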
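Infected erythrocytes (Dd2, 0.3% parasitemia, 2.5% hematocrit final) are added to compound in RPMI-1640/Albumax II medium, grown 72 h at 37C in low oxygen, then lysed with saponin/Triton-X containing SYBR Green and read by fluorescence.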
* marks the source's active call; other numbers are inactive results; i = inactive; [ ] = remark or other dose. Shown is part of a subset that was picked to be rich in hits. Potency is read from the fitted curve at half-maximal effect.

SMILES	Pf Dd2 inh
CC(=O)N1CCC(C(=O)N2CCCC2c2nc(CCOCC3CCCC3)no2)CC1 (configuration not stated)	29.4%
CC(C)c1nc(-c2ccc(OC3CCNC3)cc2)no1 (configuration not stated)	i[5.79 µM]
CCCCCNC(=O)Cc1csc2nc(C)c(-c3cc(C)n(-c4cccc(C)c4)n3)c(=O)n12	-15.6%
COC(=O)c1ccc(CSc2nc3c([nH]c4ccccc43)c(=O)n2-c2ccc(OC)cc2)o1	-10.1%
COc1cc(C2c3c(-c4cc(C)ccc4O)n[nH]c3C(=O)N2Cc2ccco2)cc(OC)c1OC (configuration not stated)	i
COCCc1noc(-c2ccccc2OC2CN(S(=O)(=O)C(C)C)C2)n1	8.91µM*
COc1cccc2c1OCCCN(C(=O)c1ccc(C3CCCNC3)cc1)C2 (configuration not stated)	i
O=C1CCCN1CC1CCN(C(=O)c2ccc(N3CCC(O)CC3)nc2)CC1	0.6%
Clc1ccc(-c2cnc3n2C[C@H](CNCc2cccnc2)OC3)cc1	-10.5%[44.1 µM]
NC1CCN(Cc2ccc(-c3nc(CCn4cccn4)cc(=O)[nH]3)cc2)CC1	-3.1%
COCCC(=O)NC(C)C(=O)N1CCN(c2ccccn2)CC1 (configuration not stated)	6.9%
COCCCNC(=O)c1c(OCC2CC2)cc(=O)n2c1CCCCC2	45.6%
Cc1ccc(C(=O)N(CC(C)C)CC2CN(C(=O)Nc3cccc(Cl)c3)CCO2)cc1 (configuration not stated)	-26.0%
CCOC(=O)C1CCN(C(=O)Cc2ccc(N(Cc3ccccc3)C(=O)c3ccco3)cc2)CC1	1.41µM*
CN1CCC(N2CC[C@H](c3nnc(-c4cccnc4)o3)C2)CC1	-5.1%[44.1 µM]
Cc1ccc2oc(-c3ccc(NC(=O)c4cccc(F)c4)c(C)c3)nc2c1	36.5%
c1ccc(CN2CCNc3cc(Nc4ccc(N5CCOCC5)cc4)ncc3C2)cc1	11.2µM*
CCOC(=O)CNC(c1ccccc1)c1cc(Br)ccc1NC(=O)c1ccc(Cl)cc1 (configuration not stated)	3.98µM*
O=C1CC2(CCN(CC3CC3)CC2)Oc2ccccc21	i
Cn1nc(CC2CCN(c3cc(N)ncn3)CC2)n(-c2ccccc2)c1=O	10.5%
COc1ccc(S(=O)(=O)NC[C@H]2C[C@@H]3CCN2C[C@@H]3CN(C)Cc2ccccc2)cc1	2µM*
O=C(Cc1ccsc1)N1CCC(c2nc(C3CCOCC3)no2)C1 (configuration not stated)	0.0%
COc1ccc(N2CCN(c3ncnc4c3cnn4-c3ccc(C)c(Cl)c3)CC2)cc1	40.4%
CCOc1cccc(C2c3c(-c4cc(C)ccc4O)n[nH]c3C(=O)N2Cc2ccco2)c1 (configuration not stated)	10µM*
COCC(=O)NC[C@H]1C[C@@H]2CCN1C[C@@H]2c1cc(-c2ccccc2)nc(C)n1	i
SMILES	Pf Dd2 inh
O=C(Cc1cccn1-c1cccc(Cl)c1)NCc1cccs1	-2.9%
COc1ccc(N2CCN(CC(O)COc3ccc(C)cc3C)CC2)cc1 (configuration not stated)	1.4%
CNc1ncccc1C(=O)N[C@@H]1COCC[C@@H]1OCc1ccccc1	5.0%
Cc1ccc(N2C(=O)CSC23CCN(C(=O)C2CC2)CC3)cc1	3.5%
COc1cc(OC)cc(N2C(=O)[C@@H]3C[C@@H](NC(=O)c4cccs4)CCN3C2=O)c1	-6.0%[44.1 µM]
CC1CCN(S(=O)(=O)c2ccc3nc(-c4cccnc4)cc(C(=O)NCCCOC(C)C)c3c2)CC1	i
Cc1ccccc1NC(=O)N1C[C@@H](F)C[C@H]1C(=O)N1CCCCC1	i
Cc1nonc1CC(=O)N1CCc2ncnc(N3CC=CC3)c2CC1	-0.6%
CN(C)C(=O)c1ccc(N2CC3CC(C2)[C@H]2CCCC(=O)N2C3)nc1 (some centres not stated)	4.4%
Cc1cc(C(=O)N2CCc3c(nc(-c4ccc(F)cc4)[nH]c3=O)C2)nn1C	-7.7%
O=C(CSc1nnc(-c2ccc([N+](=O)[O-])cc2)o1)Nc1ccccc1	12.1%
Cc1cc(C(=O)N2CCC(c3noc(-c4cnccn4)n3)C2)nn1C (configuration not stated)	6.4%[5.79 µM]
COCCN1CC2(CCC1=O)CCN(C(=O)c1c(C)cccc1C)CC2	-6.9%
N#Cc1ccc(CN2CCC3(CN[S+](=O)([O-])c4cnccc4O3)C2)cc1 (configuration not stated)	18.6%
COCCOC1CCN(C(=O)c2cccc(C)c2)CC1	30.0%
COCCNC(=O)CCSc1nc(-c2ccc(OC)cc2)cc(C(F)(F)F)n1	i
COc1cncc(Nc2cnc3ccc(-c4cccc(CO)c4)nn23)c1	12.6µM*
Cc1ccccc1OCCSc1nc2ccc(NC(=O)c3cccs3)cc2s1	1.12µM*
COc1ccc2nc(N(Cc3cccnc3)C(C)=O)sc2c1	i
CC(=O)N1CCC(NC[C@H]2Cn3c(-c4ccc5c(c4)OCCO5)cnc3CO2)CC1	i
COCCN1CCC(N2CCN(C(=O)CC3CCCC3)CC2)C1=O (configuration not stated)	9.0%
Cc1ccc(-c2cc3c(=O)n(CCNC(=O)c4ccc(F)c(F)c4)ccn3n2)c(C)c1	i
CCCC(=O)Nc1nc2c(s1)CC(C(C)(C)C)CC2 (configuration not stated)	12.6µM*
